Several values for one entry are separate records, joined by “and”; a condition that tells them apart may be missing. Equal values may be shown once. Among all 5,500 compounds or so, about 2,000 (36%) were called active. Not shown: some 18% with an inconclusive outcome. No stated cut-off is given here; in the data, active means normalized growth mostly below about 0.91 (no sharp cut-off); inconclusive means no clear call, values can overlap the other calls; inactive means mostly above about 0.92. The list shows a part of the results.
Experiment: chemical genetic growth profiling, strain panel (AID 1159580);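 further: tested at 20 µM; growth read once vehicle control cultures reached saturation at 30 °C; 1 = growth at the plate median or of vehicle wells; lower values mean less growth of the strain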
Conditions: S. cerevisiae deletion strains, growth OD

Measured: normalized growth

CN(C)C(=O)Nc1ccc(Cl)c(Cl)c1
inactive: locus YAL013W, strain DEP1, hits give low values 0.992 | locus YAL021C, strain ccr4, hits give low values 0.964 | locus YAL026C, strain drs2, hits give low values 0.97 | locus YAL030W, strain snc1, hits give low values 0.987 | locus YBL061C, strain skt5, hits give low values 0.991 | locus YBR009C, strain hhf1, hits give low values 0.926 | locus YBR021W, strain FUR4, hits give low values 0.904 | locus YBR023C, strain chs3, hits give low values 0.983 | locus YBR171W, strain sec66, hits give low values 1.01 | locus YBR229C, strain ROT2, hits give low values 1 | locus YBR231C, strain swc5, hits give low values 1.01 | locus YBR279W, strain paf1, hits give low values 0.97 | locus YCL011C, strain gbp2, hits give low values 0.954 | locus YCL016C, strain dcc1, hits give low values 0.974 | locus YCL029C, strain bik1, hits give low values 1.01 | locus YCL061C, strain MRC1, hits give low values 0.958 | locus YCL069W, strain vba3, hits give low values 0.994 | locus YCR088W, strain abp1, hits give low values 0.991 | locus YDL005C, strain med2, hits give low values 1 | locus YDL035C, strain GPR1, hits give low values 0.983 | locus YDL040C, strain nat1, hits give low values 0.991 | locus YDL074C, strain BRE1, hits give low values 0.899 | locus YDL101C, strain DUN1, hits give low values 0.999 | locus YDL134C, strain PPH21, hits give low values 0.986 | locus YDL185W, strain tfp1, hits give low values 1.02 | locus YDL192W, strain arf1, hits give low values 1 | locus YDR001C, strain nth1, hits give low values 0.99 | locus YDR069C, strain doa4, hits give low values 0.987 | locus YDR101C, strain arx1, hits give low values 1 | locus YDR137W, strain rgp1, hits give low values 1.03 | locus YDR150W, strain NUM1, hits give low values 0.993 | locus YDR159W, strain sac3, hits give low values 0.989 | locus YDR162C, strain NBP2, hits give low values 0.948 | locus YDR195W, strain ref2 1.1 | locus YDR297W, strain sur2, hits give low values 0.98 | locus YDR318W, strain mcm21, hits give low values 0.994 | locus YDR334W, strain swr1, hits give low values 1.01 | locus YDR335W, strain msn5, hits give low values 0.994 | locus YDR388W, hits give low values 0.992 | locus YDR392W, strain spt3, hits give low values 0.888 | locus YDR502C, strain sam2, hits give low values 0.989 | locus YEL003W, strain gim4, hits give low values 0.997 | locus YEL037C, strain rad23, hits give low values 0.993 | locus YEL061C, strain CIN8 (second series), hits give low values 1.01 | locus YEL061C, strain CIN8, hits give low values 0.998 | locus YER015W, strain faa2, hits give low values 0.968 | locus YER016W, strain bim1, hits give low values 0.992 | locus YER110C, hits give low values 1.01 | locus YER111C, strain swi4, hits give low values 1.02 | locus YER155C, strain BEM2 (second series), hits give low values 0.944 | locus YER155C, strain BEM2, hits give low values 1.01 | locus YER167W, strain BCK2, hits give low values 1 | locus YFR010W, strain ubp6, hits give low values 0.994 | locus YGL078C, strain dbp3, hits give low values 1.01 | locus YGL086W, strain mad1, hits give low values 0.997 | locus YGL167C, strain pmr1, hits give low values 0.988 | locus YGL173C, strain kem1, hits give low values 0.993 | locus YGL227W, strain vid30, hits give low values 0.995 | locus YGL240W, strain doc1, hits give low values 0.967 | locus YGL248W, strain PDE1, hits give low values 0.987 | locus YGL253W, strain hxk2, hits give low values 0.951 | locus YGR078C, strain PAC10, hits give low values 0.982 | locus YGR135W, strain pre9, hits give low values 0.98 | locus YGR229C, strain SMI1, hits give low values 0.942 | locus YGR252W, strain gcn5, hits give low values 0.807 | locus YHR013C, strain ard1, hits give low values 0.995 | locus YHR027C, strain rpn1, hits give low values 1.02 | locus YHR030C, strain SLT2, hits give low values 1.01 and 0.992 | locus YHR079C, strain IRE1 (second series), hits give low values 0.992 | locus YHR079C, strain IRE1, hits give low values 0.985 | locus YHR094C, strain hxt1, hits give low values 1 | locus YHR129C, strain ARP1, hits give low values 0.984 | locus YHR142W, strain chs7, hits give low values 0.887 | locus YHR200W, strain rpn10, hits give low values 0.991 | locus YIL066C, strain RNR3, hits give low values 0.981 | locus YIL073C, strain SPO22, hits give low values 0.981 | locus YIL125W, strain kgd1, hits give low values 1 | locus YIR030C, strain dcg1, hits give low values 1 | locus YJL092W, strain hpr5, hits give low values 0.982 | locus YJL095W, strain BCK1 (second series), hits give low values 1 | locus YJL095W, strain BCK1, hits give low values 0.96 and 0.984 | locus YJL115W, strain asf1, hits give low values 1 | locus YJL129C, strain trk1, hits give low values 0.984 | locus YJL134W, strain LCB3, hits give low values 0.996 | locus YJL154C, strain vps35, hits give low values 0.997 | locus YJL164C, strain tpk1, hits give low values 0.952 | locus YJL166W, strain qcr8, hits give low values 0.976 | locus YJL168C, strain set2, hits give low values 1 | locus YJL187C, strain SWE1 (second series), hits give low values 0.999 | locus YJR043C, strain POL32, hits give low values 0.88 | locus YJR066W, strain TOR1, hits give low values 0.93

Reference: PubChem BioAssay AID1159580 (chemical genetic matrix, 2015)
